The assay deals with Glucocorticoid receptor (Homo sapiens) (UniProt P04150). Briefly: GR-GFP Redistribution (AID 450).

Molecules are shown by their SMILES. A number with no mark means an inactive call.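 How the source made its calls: active means compounds whose dose series gives a full or clear partial fitted curve of increased nuclear translocation; inconclusive means weak partial curve or effect only at the top dose; inactive means no dose-dependent translocation response.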 Bounds are passed on as bounds.

The results in this text go back to PubChem BioAssay (NCATS).
Potency means the concentration at half of the fitted maximal effect.

Sequence of Glucocorticoid receptor (Homo sapiens) (P04150 whole entry, looked up): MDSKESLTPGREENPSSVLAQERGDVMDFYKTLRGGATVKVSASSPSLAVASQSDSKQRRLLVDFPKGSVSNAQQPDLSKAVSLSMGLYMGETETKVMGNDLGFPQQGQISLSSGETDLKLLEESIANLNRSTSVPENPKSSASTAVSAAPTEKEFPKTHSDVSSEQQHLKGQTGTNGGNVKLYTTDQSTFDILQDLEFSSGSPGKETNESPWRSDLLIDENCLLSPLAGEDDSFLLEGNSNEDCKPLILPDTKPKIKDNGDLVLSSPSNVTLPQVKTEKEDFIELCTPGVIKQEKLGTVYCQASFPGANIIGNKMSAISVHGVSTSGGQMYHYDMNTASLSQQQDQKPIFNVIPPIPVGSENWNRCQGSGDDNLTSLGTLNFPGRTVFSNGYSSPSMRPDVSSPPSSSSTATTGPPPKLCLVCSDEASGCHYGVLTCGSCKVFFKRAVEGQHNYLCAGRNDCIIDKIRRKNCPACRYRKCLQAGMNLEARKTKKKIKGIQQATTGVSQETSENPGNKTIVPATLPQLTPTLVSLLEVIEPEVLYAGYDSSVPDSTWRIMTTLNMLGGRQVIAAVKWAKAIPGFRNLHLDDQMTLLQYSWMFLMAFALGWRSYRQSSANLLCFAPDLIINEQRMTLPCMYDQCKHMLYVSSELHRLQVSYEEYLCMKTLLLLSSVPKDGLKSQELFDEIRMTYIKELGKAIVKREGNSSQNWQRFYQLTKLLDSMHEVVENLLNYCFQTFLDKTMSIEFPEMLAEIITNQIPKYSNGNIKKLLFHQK

On to `CC1(C)Cc2c(C#N)c(N3CCN(C(=O)c4ccco4)CC3)nc(Cc3ccccc3)c2CO1`, for which the Potency is greater than 20.6 µM. On to `N#Cc1nc(-c2ccccc2Cl)oc1N1CCCCC1`, for which the Potency is greater than 20.6 µM.

Consider `Cc1ccc(-n2ncc3c(N4CCN(c5ccccc5)CC4)ncnc32)c(C)c1`, for which the Potency was greater than 20.6 µM. In the case of `COc1ccc(C(=O)c2sc(NC(C)C)nc2N)cc1OC`, the Potency was greater than 20.6 µM. For `Cc1oc2cc(O)cc(C)c2c(=O)c1-c1cnn(-c2ccccc2)c1`, the Potency is greater than 20.6 µM.
